Measurements as given in PMC5540273 (PLoS ONE, 2017).

How the values were obtained:
Conditions in all cases: concentration: 1 μM, replicates: in singlicate; n = 1
[1] = system: T1, TAK1
T1 construct: gene MAP3K7

[2] = system: TAOK1
[3] = system: TAOK2
[4] = system: TAOK3
[5] = system: TBK1
[6] = system: TEC
[7] = system: TESK1
[8] = system: TGFBR1
[9] = system: TGFBR2
[10] = system: TIE1
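Further: KINOMEscan kinase panel screen.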

| Structure (SMILES) | %Inh [1] [%] | %Inh [2] [%] | %Inh [3] [%] | %Inh [4] [%] | %Inh [5] [%] | %Inh [6] [%] | %Inh [7] [%] | %Inh [8] [%] | %Inh [9] [%] | %Inh [10] [%] |
| --- | --- | --- | --- | --- | --- | --- | --- | --- | --- | --- |
| CCC(=O)c1c(-c2ccccc2)c2cc(Cl)ccc2c(=O)n1Cc1cc(C(=O)NC2CC2)n(C)n1 | 3 | 0 | 0 | 0 | 0 | 2 | 23 | 8 | 0 | 6 |
| COc1ccc(CNC(=O)NC2CCN(c3ccnc(Nc4ccc(F)cc4)n3)C2)cc1 (stereo not drawn) [GSK1379706] | 6 | 0 | 0 | 0 | 27 | 17 | 7 | 46 | 0 | 12 |
| COc1cc2ncn(-c3cc(OCc4ccncc4)c(C(N)=O)s3)c2cc1OC [GSK336313] | 0 | 0 | 0 | 0 | 19 | 6 | 0 | 5 | 0 | 100 |
| Nc1ncnc2c1ncn2-c1cccc(F)c1 [SKF-97560] | 0 | 19 | 0 | 0 | 23 | 3 | 15 | 12 | 0 | 0 |
| Nc1nccc2scc(-c3ccc4c(c3)CCN4C(=O)Cc3ccccc3)c12 [GSK2576924] | 1 | 2 | 17 | 10 | 2 | 16 | 0 | 7 | 0 | 55 |
| Nc1n[nH]c2ncc(-c3ccccc3)cc12 [SB-517081] | 0 | 0 | 9 | 2 | 13 | 6 | 37 | 0 | 0 | 18 |
| CCS(=O)c1ccc(-c2coc3ccc(-c4nnc(C)o4)cc23)cc1 (stereo not drawn) | 21 | 0 | 0 | 0 | 2 | 0 | 0 | 4 | 9 | 0 |
| CCS(=O)(=O)c1ccc(OC)c(Nc2ncc(-c3ccc(F)cc3)o2)c1.Cl [GW591947] | 0 | 0 | 0 | 0 | 3 | 0 | 1 | 0 | 0 | 0 |
| Cc1nn2c(=O)cc(N3CCOCC3)nc2n1Cc1cccc(Cl)c1Cl [GSK2342769] | 0 | 0 | 0 | 0 | 11 | 0 | 10 | 0 | 44 | 12 |
| Nc1ncnc2c1ncn2-c1cccc2ccccc12 [SKF-97184] | 3 | 0 | 9 | 0 | 30 | 0 | 0 | 40 | 11 | 0 |
| COc1cc2ncn(-c3cc(OCc4ccc(S(C)(=O)=O)cc4)c(C(N)=O)s3)c2cc1OC [GW869979] | 0 | 18 | 0 | 0 | 34 | 12 | 0 | 0 | 0 | 0 |
| Cc1cccc(-c2nc(Nc3ccc4c(cnn4C)c3)c3ccccc3n2)n1 [GW876731] | 23 | 12 | 0 | 0 | 0 | 0 | 6 |  | 0 | 0 |
| O=C1NC(=O)C(c2ccccc2)=C1Nc1cccc(O)c1 [SB-390534] | 0 | 30 | 22 | 18 | 14 | 0 | 13 | 6 | 0 | 22 |
| CN1C(=O)C(Nc2cc(Cl)c(O)c(Cl)c2)=C(c2ccc(Cl)cc2)C1=O [SB-404321] | 0 | 0 | 0 | 0 | 4 | 0 | 0 | 6 | 0 | 0 |
| CCc1nc(-c2cccc(C)c2)c(-c2ccncc2)s1 | 0 | 0 | 14 | 0 | 35 | 0 | 0 | 0 | 13 | 0 |
| Cc1nc(N(C)[C@H]2CN(C(=O)CC#N)CC[C@H]2C)c2cc[nH]c2n1 | 6 | 10 | 0 | 0 | 0 | 4 | 0 | 0 | 0 | 1 |
| OCCCNc1nccc(-c2c(-c3cccc(C(F)(F)F)c3)nn3cc(C(F)(F)F)ccc23)n1 [GW630813] | 0 | 0 | 0 | 0 | 10 | 0 | 11 | 0 | 0 | 0 |
| O=C(Nc1ccc2c(c1)OCO2)NC1CCN(c2ccnc(NCc3ccc(F)cc3)n2)CC1 [GSK1379859] | 0 | 0 | 0 | 2 | 2 | 0 | 0 | 0 | 0 | 0 |

| Structure (SMILES) | %Inh [1] [%] | %Inh [2] [%] | %Inh [3] [%] | %Inh [4] [%] | %Inh [5] [%] | %Inh [6] [%] | %Inh [7] [%] | %Inh [8] [%] | %Inh [9] [%] | %Inh [10] [%] |
| --- | --- | --- | --- | --- | --- | --- | --- | --- | --- | --- |
| CCC(=O)c1c(-c2ccccc2)c2cc(Cl)ccc2c(=O)n1Cc1ccc(C(=O)O)cc1 | 0 | 0 | 0 | 0 | 0 | 10 | 6 | 11 | 0 | 0 |
| COc1cc2nccc(Nc3ccc(OCc4ccc(NC(C)=O)cc4)cc3)c2cc1OC.Cl [GW440135] | 0 | 0 | 0 | 1 | 0 | 0 | 13 | 21 | 5 | 1 |
| COc1cccc(C2=C(Nc3cccc(C(=O)O)c3)C(=O)NC2=O)c1 [SB-390770] | 0 | 0 | 0 | 0 | 12 | 0 | 28 | 1 | 0 | 27 |
| O=C(NCc1cccs1)c1cc(C(=O)c2c(Cl)cccc2Cl)c[nH]1 [GW823670] | 0 | 0 | 7 | 0 | 6 | 0 | 0 | 27 | 0 | 8 |
| Cc1nnc(-c2ccc3ncn(-c4ccc(S(C)=O)cc4)c3c2)o1 (stereo not drawn) | 3 | 100 | 0 | 96.2 | 19 | 1 | 8 | 0 | 38 | 0 |
| C[C@@H]1CC[C@H](C(=O)NC2CCCCC2)CN1c1cc(-c2ccc3c(N)n[nH]c3c2)nc(N)n1 [GSK2291363] | 0 | 0 | 0 | 0 | 30 | 9 | 34 | 16 | 0 | 15 |
| COc1cccc(-n2cnc3c(N)ncnc32)c1 [SKF-97416] | 23 | 31 | 9 | 28 | 31 | 5 | 17 | 24 | 0 | 19 |
| COc1ccc(-c2cc3c(C)nc(N)nc3n([C@H]3CC[C@H](O)CC3)c2=O)cn1 | 21 | 0 | 0 | 0 | 90 | 0 | 7 | 0 | 6 | 0 |
| CCCNC(=O)Nc1ccc(Oc2ncnc3ccn(C)c23)cc1 | 22 | 0 | 0 | 0 | 13 | 1 | 0 | 8 | 0 | 0 |
| CCn1c(-c2ccoc2)nc2cnccc21 [SB-733887] | 91.4 | 0 | 0 | 0 | 12 | 16 | 29 | 0 | 0 | 0 |
| COc1ccc(-c2coc3ccc(-c4nnc(SCc5cccc(C#N)c5)o4)cc23)cc1 | 23 | 0 | 10 | 0 | 10 | 0 | 0 | 11 | 0 | 17 |
| CCCC(=O)Nc1n[nH]c2ncc(-c3cccc4ccccc34)cc12 [SB-642057] | 0 | 0 | 1 | 1 | 27 | 15 | 40 | 14 | 49 | 0 |
| CN(C)c1cc(-c2ccc3c(N)n[nH]c3c2)nc(N)n1 [GSK2219329] | 0 | 0 | 0 | 0 | 9 | 1 | 76 |  | 0 | 0 |
| COc1cc(OC)cc(-c2cc3cnc(N)nc3nc2NC(=O)NC(C)(C)C)c1 | 42 | 0 | 0 | 0 | 0 | 0 | 13 | 0 | 7 | 33 |
| Nc1ncnc2c1ncn2-c1ccc(Cl)cc1 [AH2635] | 0 | 0 | 0 | 0 | 15 | 9 | 4 | 0 | 6 | 0 |
| Nc1n[nH]c2nnc(-c3ccccc3)c(-c3ccccc3)c12 [GW554060] | 0 | 0 | 0 | 0 | 8 | 0 | 2 | 12 | 0 | 8 |
| FC(F)(F)c1ccc(-c2ncn(CCCN3CCOCC3)c2-c2ccncc2)cc1 [SB-217780] | 24 | 0 | 0 | 0 | 3 | 3 | 12 | 2 | 0 | 15 |
